Data from PubChem BioAssay (NCATS).
Records with an inconclusive call do not appear. A number with no mark means an inactive call. Activity calls are given as the source filed them. Calls come from the whole dose curve; as a rule, active = well fitted cell-killing curve with a large enough effect; inconclusive = small, poorly fitted or top-dose-only effect; inactive = flat fitted curve, though single readings scatter.

Assay: Cellular viability qHTS for adrenocortical cancer (ACC) cell line NCI-H295R (AID 1963990); note: nearly all actives have a fitted effect of over 60% in size;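 for activity change, negative = viability loss: 0% = DMSO only wells and -100% = full killing with cytotoxic reference compound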
Settings: CellTiter-Glo ATP luminescence, 48 h; series mostly up to 46.1 µM; activity change, negative = viability loss: at the top concentration
Method in brief: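 IC50 and maximal efficacy derive from four-parameter logistic modelling of titration curves, with reads scaled between DMSO-only wells (0%) and doxorubicin hydrochloride (100% inhibition). Compounds spanned up to 46 uM over 48 h.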

SMILES | Potency | activity change, negative = viability loss [%]
COC(=O)C1=C(C)NC(C)=C(C(=O)O[C@@H]2CCCN(Cc3ccccc3)C2)[C@@H]1c1cccc([N+](=O)[O-])c1 | 23.1 µM (active) | 
N#Cc1ccc(COC[C@H]2O[C@@H](n3c(NCc4ccc(Cl)c(Cl)c4)nc4c(N)ncnc43)[C@H](O)[C@@H]2O)cc1 |  | -19.1
COCC(=O)O[C@]1(CCN(C)CCCc2nc3ccccc3[nH]2)CCc2cc(F)ccc2[C@@H]1C(C)C | 16.4 µM (active) | 
Oc1c(Cl)cc(Cl)c(Cl)c1Cc1c(O)c(Cl)cc(Cl)c1Cl | 2.06 µM (active) | 
Cc1c[nH]c(/C=C2\C(=O)Nc3ccccc32)c1CCC(=O)O |  | -20.8
Cn1cc(C2=C(c3cn(C)c4cc([N+](=O)[O-])ccc34)C(=O)NC2=O)c2ccccc21 | 0.178 µM (active) | 
N#C/C(=C(/N)Sc1ccc(N)cc1)c1ccccc1C(F)(F)F |  | -21.8
COC1CCN(C(=O)c2cc(Cc3n[nH]c(=O)c4ccccc34)ccc2F)CC1 |  | -14.4
N#C/C(=C1/SC[C@@H](c2ccc(Cl)cc2Cl)S1)n1ccnc1 |  | -5.06
C[C@]12CC[C@@H]3c4ccc(O)cc4CC[C@H]3[C@@H]1CC[C@@H]2O | 7.94 µM (active) | 
CSc1ccc2c(c1)N(CCC1CCCCN1C)c1ccccc1S2 (centres undefined) | 4.61 µM (active) | 
N#CN1CCC[C@@H](n2nc(-c3ccc(Oc4ccc(F)cc4F)cc3)c(C(N)=O)c2N)C1 |  | -24.4
Nc1nc(N)c(-c2ccccc2)s1 |  | -8.58
COc1cc(-c2cc(-c3ccc(N4CCNCC4)cc3)cnc2C)cc(OC)c1OC |  | -29.3
Cc1nc(NC(=O)N2CCCC2C(N)=O)sc1-c1ccnc(C(C)(C)C(F)(F)F)c1 (centres undefined) | 12.6 µM (active) | 
COc1cc2c(cc1OC)-c1cc(=Nc3c(C)cc(C)cc3C)n(C)c(=O)n1CC2 | 20.6 µM (active) | 
Cc1nnn(C)c1-c1cnc2c3ccc(C(C)(C)O)cc3n([C@H](c3ccccc3)C3CCOCC3)c2c1 | 0.178 µM (active) | 
CN(C)Cc1cccc(N=C(c2ccccc2)c2c(O)[nH]c3cc(C(N)=O)ccc23)c1 |  | -8.1
Cc1ccc(-n2c(C)cc(-c3nnc4n3CCCCC4)c2C)cc1 |  | -34.6
O=C1Nc2ccc(I)cc2/C1=C/c1cc(Br)c(O)c(Br)c1 |  | -19.3

SMILES | Potency | activity change, negative = viability loss [%]
CCS(=O)(=O)CCn1c([N+](=O)[O-])cnc1C | 25.9 µM (active) | 
Nc1nccn2c(C3CCC(C(=O)O)CC3)nc(-c3cc4cccc(Cl)c4[nH]3)c12 (centres undefined) | 12.6 µM (active) | 
Cc1ccc(C(=O)OCc2ccc([C@@H](CN)C(=O)Nc3ccc4cnccc4c3)cc2)c(C)c1 | 11.3 µM (active) | 
COc1ccc(-c2c(C)nn3c(NCCN4CCOCC4)cc(C)nc23)cc1OC |  | -15.9
Cc1cc(F)c(C(=O)Nc2cccc(-c3nncn3C(C)C)n2)cc1-n1cnc(C2CC2)c1 | 14.1 µM (active) | 
Cc1c(CN2CCC(Nc3ncnc4sc(CC(F)(F)F)cc34)CC2)ccc2c1cc(C#N)n2Cc1cn[nH]c1 | 6.31 µM (active) | 
O=c1[nH]c2cc(C(F)(F)F)c(N3CCOCC3)cc2n(CP(=O)(O)O)c1=O |  | -24
CNC[C@H](O)[C@@H](O)[C@H](O)[C@H](O)CO |  | -9.76
C[C@@]12C(=O)OC(=O)[C@]1(C)[C@H]1CC[C@@H]2O1 | 3.98 µM (active) | 
CC(=O)C1CCC2C3CCC4=CC(=O)CCC4(C)C3CCC12C (centres undefined) |  | -23.3
COC[C@@H](c1ccc(C(F)(F)F)cc1)N1CCN(C2(C)CCN(C(=O)c3c(C)ncnc3C)CC2)C[C@@H]1C |  | -19.1
NC(=O)C1(N2CCCCC2)CCN(CCCN2c3ccccc3CCc3ccc(Cl)cc32)CC1 | 2.91 µM (active) | 
COC(=O)Nc1ccc(-c2nc(N3CCOCC3)c3cnn(C4CCN(C(=O)OC)CC4)c3n2)cc1 | 2.51 µM (active) | 
CCCS(=O)(=O)c1nc(NC2CC2)cc(-c2ccc3c(ccn3C3CC(C)(C)NC(C)(C)C3)c2)n1 | 2.18 µM (active) | 
CCOC(=O)c1ccc(N)cc1 |  | -5.64
CC(C)N(CCCNC(=O)Nc1ccc(C(C)(C)C)cc1)C[C@H]1O[C@@H](n2cc(Br)c3c(N)ncnc32)[C@H](O)[C@@H]1O | 25.1 µM (active) | 
CC(/C=C/[C@@H]1C[C@]1(C)c1ccc2c(c1)C(C)(C)CCC2(C)C)=C\C(=O)O |  | -9.28
O=C1OC(CN2CCOCC2)CN1/N=C/c1ccc([N+](=O)[O-])o1 (centres undefined) | 16.4 µM (active) | 
COC1CCC(N2C(=O)CNc3ncc(-c4ccc(C(C)(C)O)nc4)nc32)CC1 (centres undefined) | 15.8 µM (active) | 
